We go through 4 molecules from PubChem BioAssay.

The subject of assay [1] is Wnt5a (protein binding on small-molecule microarray). Kind of assay: Wnt5a binders on small-molecule microarray, primary screen, biophysical, 635/667 nm fluorescence (AID 1142).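 Note: fluorescence read at 667 nm with signal to noise per printed feature.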 Particulars: 635 nm fluorescence, higher = more signal.
The nature of assay [2]: cell viability in Huh7 cells, primary screen, cytotoxicity control for HCV replication inhibitor project, CellTiter-Glo luminescence, basal, 48 h (AID 1143).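 Note: Huh7 hepatoma cells carrying a hepatitis C replication reporter with no stimulus; test concentration not given here.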 The settings on record: Huh7 HCV replicon, higher = more signal, called active from +8 up or from −8 down.
A short description of assay [3]: P. aeruginosa biofilm formation inhibitors, primary screen, PAO1 strain, BacTiter-Glo luminescence, LB-PBS (AID 1144). The settings on record: 12 h, higher = more signal.
Assay [4] is described as follows: CREB reporter modulators without forskolin, primary screen, cell-based, PC12, CRE-LacZ reporter, unstimulated (AID 1145). Particulars: no forskolin, luminescence, 4.5 h, higher = more signal, called active from +8 up or from −8 down.
Assay [5] is described as follows: CREB reporter modulators under forskolin, primary screen, cell-based, PC12, CRE-LacZ reporter, forskolin-stimulated (AID 1146).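 Note: PC12 cells with 6xCRE LacZ reporter stimulated by forskolin 10 µM; beta-galactosidase reporter signal reflecting CREB driven transcription.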 The settings on record: luminescence, 4.5 h, higher = more signal, called active from +8 up or from −8 down.
The target in assay [6] is Streptavidin (Streptomyces avidinii) (UniProt P22629). Briefly: streptavidin binders on small-molecule microarray, primary screen, artefact control for SMM compound annotation, biophysical, 635/667 nm fluorescence (AID 1147).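 Note: signal reflects streptavidin binding to arrayed compounds as a control protein.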 The settings on record: streptavidin binding, higher = more signal.
Sequence of Streptavidin (Streptomyces avidinii) (P22629 whole entry, looked up): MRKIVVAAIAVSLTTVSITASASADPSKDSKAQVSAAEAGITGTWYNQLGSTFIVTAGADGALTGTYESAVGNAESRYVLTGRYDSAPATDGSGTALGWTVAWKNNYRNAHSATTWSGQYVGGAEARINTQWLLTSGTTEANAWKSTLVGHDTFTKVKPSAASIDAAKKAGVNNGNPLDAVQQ
Assay [7] in a line: small-molecule binders of probe aInhba, primary screen, biochemical, small-molecule microarray, 635/667 nm fluorescence (AID 1148).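 Note: score merges 667nm spot fluorescence with signal-to-noise for antibody binding to printed compounds.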 The settings on record: higher = more signal.
For assay [8], the target named is Torsin-1A (Homo sapiens) (UniProt O14656). Kind of assay: torsin A binders from cell lysate, primary screen, small-molecule microarray, wild-type, 635/667 nm (AID 1149). The settings on record: COS7 hTOR1A-WT lysate, 635 nm fluorescence, higher = more signal.
Sequence of Torsin-1A (Homo sapiens) (O14656 whole entry, looked up): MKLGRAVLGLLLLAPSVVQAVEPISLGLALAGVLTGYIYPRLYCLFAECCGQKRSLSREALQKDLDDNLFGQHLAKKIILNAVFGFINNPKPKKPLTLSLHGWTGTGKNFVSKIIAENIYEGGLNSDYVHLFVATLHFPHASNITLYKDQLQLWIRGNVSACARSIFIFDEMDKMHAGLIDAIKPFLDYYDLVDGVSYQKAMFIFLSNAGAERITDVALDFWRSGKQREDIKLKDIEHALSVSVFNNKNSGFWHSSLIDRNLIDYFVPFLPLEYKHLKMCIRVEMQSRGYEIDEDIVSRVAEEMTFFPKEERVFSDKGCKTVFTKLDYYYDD
The target is the same in assay [9]. Briefly: small-molecule binders of mutant TOR1A in lysate, primary screen, cell lysate, small-molecule microarray, COS7 lysate, 635/667 nm fluorescence (AID 1150).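 Note: score pools 667 nm emission and signal to noise measuring lysate protein binding.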 The settings on record: COS7 hTOR1A mutant lysate, 635 nm fluorescence, higher = more signal.
The test system of assay [10] is Sonic hedgehog protein (Shh). Kind of assay: small-molecule binders of Shh protein, primary screen, biochemical, small-molecule microarray, 635/667 nm fluorescence (AID 1151).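 Note: Shh protein binding to compounds spotted on small-molecule microarray slides; score combines spot fluorescence intensity with signal-to-noise across triplicate slides.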 Particulars: small-molecule microarray binding, 635 nm fluorescence; higher = more signal.
Assay [11] is described as follows: E. coli DRC41 culture turbidity changes, primary screen, E. coli filamentation inducer project, strain DRC41, OD650, 48 h (AID 1152).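 Note: E. coli MC1000 strain DRC41 lacking acrAB efflux pump and sulA.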 Particulars: E. coli DRC41 (acrAB sulA), higher = more signal, called active from +8 up or from −8 down.
A short description of assay [12]: small-molecule binders of probe aLefty1, primary screen, biochemical, small-molecule microarray, 635/667 nm fluorescence (AID 1153).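 Note: score merges spot fluorescence with signal-to-noise ratio from the scanned slide images.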 Particulars: higher = more signal.
Assay [13] is described as follows: PSAC antagonists in infected red cells, primary screen, cell-based, P. falciparum Indochina, OD700, 1 h (AID 1154). The settings on record: P. falciparum Indochina infected RBC osmotic lysis, higher = more signal, called active from +8 up or from −8 down.
Assay [14] can be described thus: PSAC antagonists in infected red cells, primary screen, cell-based, P. falciparum Indochina, OD700, 2 h (AID 1155).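 Note: lysis reports solute entry through the parasite surface anion channel PSAC; channel blockers reduce lysis of infected cells.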 The settings on record: P. falciparum Indochina infected erythrocytes, osmotic lysis OD700; higher = more signal, called active from +8 up or from −8 down.
A short description of assay [15]: osmotic lysis modulators in infected erythrocytes, primary screen, PSAC antagonist project, cell-based, P. falciparum Indochina, OD700, 3 h (AID 1156). The settings on record: higher = more signal, called active from +8 up or from −8 down.
The nature of assay [16]: PSAC antagonists in infected red cells, primary screen, cell-based, P. falciparum Indochina, OD700, 18 h (AID 1157). Particulars: P. falciparum Indochina infected erythrocytes, osmotic lysis OD700, 18 h; higher = more signal, called active from +8 up or from −8 down.
The nature of assay [17]: modulators of S6 phosphorylation in cells, primary screen, cell-based, A549, cytoblot, luminescence, serum-stimulated (AID 1158).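 Note: serum-stimulated A549 lung adenocarcinoma cells; signal is phosphorylated S6 detected by cytoblot immunostaining with HRP secondary.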 Particulars: A549 phospho-S6 cytoblot, 5 h, higher = more signal.
For assay [18], the target named is NADPH oxidase 2 (Homo sapiens) (UniProt P04839). Briefly: NOX2-dependent H2O2 signal modulators, primary screen, NOX inhibitor project, cell-based, HEK293-NOX2, PMA-stimulated, Amplex Red fluorescence (AID 1159). Note: test concentration not given here. The settings on record: 45 min, higher = more signal, called active from +8 up or from −8 down.
Sequence of NADPH oxidase 2 (Homo sapiens) (P04839 whole entry, looked up): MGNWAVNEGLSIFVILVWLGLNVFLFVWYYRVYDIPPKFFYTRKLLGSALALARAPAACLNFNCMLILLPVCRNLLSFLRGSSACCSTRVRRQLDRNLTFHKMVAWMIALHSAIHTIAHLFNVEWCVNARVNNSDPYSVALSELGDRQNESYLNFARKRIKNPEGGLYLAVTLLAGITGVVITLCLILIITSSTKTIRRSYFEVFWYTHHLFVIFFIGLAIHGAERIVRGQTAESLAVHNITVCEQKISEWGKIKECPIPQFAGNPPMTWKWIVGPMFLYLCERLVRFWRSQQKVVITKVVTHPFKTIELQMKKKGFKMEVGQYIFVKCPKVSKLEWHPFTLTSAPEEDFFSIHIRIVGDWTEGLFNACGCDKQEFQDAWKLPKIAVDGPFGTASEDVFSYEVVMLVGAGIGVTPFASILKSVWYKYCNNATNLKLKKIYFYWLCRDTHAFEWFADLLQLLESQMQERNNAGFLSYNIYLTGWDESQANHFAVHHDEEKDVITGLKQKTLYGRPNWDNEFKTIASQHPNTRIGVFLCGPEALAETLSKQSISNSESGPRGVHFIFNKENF
For assay [19], the target named is NADPH oxidase 4 (Homo sapiens) (UniProt Q9NPH5). Kind of assay: NOX4-dependent H2O2 signal modulators, primary screen, NOX inhibitor project, cell-based, HEK293-NOX4, tetracycline-induced, Amplex Red fluorescence (AID 1160). The settings on record: 45 min, higher = more signal, called active from +8 up or from −8 down.
Sequence of NADPH oxidase 4 (Homo sapiens) (Q9NPH5 whole entry, looked up): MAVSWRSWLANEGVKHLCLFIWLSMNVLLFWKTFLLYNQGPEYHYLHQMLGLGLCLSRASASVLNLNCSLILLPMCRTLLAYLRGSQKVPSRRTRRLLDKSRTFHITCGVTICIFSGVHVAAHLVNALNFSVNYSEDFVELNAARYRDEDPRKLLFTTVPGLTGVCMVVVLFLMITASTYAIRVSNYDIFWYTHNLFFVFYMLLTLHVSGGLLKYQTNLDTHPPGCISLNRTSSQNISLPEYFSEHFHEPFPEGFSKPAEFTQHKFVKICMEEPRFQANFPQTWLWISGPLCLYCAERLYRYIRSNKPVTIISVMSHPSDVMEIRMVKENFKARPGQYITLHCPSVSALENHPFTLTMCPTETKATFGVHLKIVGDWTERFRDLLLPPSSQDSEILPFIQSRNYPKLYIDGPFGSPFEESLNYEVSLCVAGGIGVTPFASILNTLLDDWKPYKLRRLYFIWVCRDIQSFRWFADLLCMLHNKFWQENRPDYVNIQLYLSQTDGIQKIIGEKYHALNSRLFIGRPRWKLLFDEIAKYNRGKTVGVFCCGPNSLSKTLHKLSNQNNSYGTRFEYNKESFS
Assay [20] has as its target NADPH oxidase 5 (Homo sapiens) (UniProt Q96PH1). Kind of assay: NOX5-dependent H2O2 signal modulators, primary screen, NOX inhibitor project, cell-based, HEK293-NOX5, Amplex Red fluorescence (AID 1161). The settings on record: HEK293-NOX5, ionomycin, 45 min, higher = more signal.

Activity calls are given as the source filed them. Unless noted, the rule behind the calls is not given here.

Sequence of NADPH oxidase 5 (Homo sapiens) (Q96PH1 whole entry, looked up): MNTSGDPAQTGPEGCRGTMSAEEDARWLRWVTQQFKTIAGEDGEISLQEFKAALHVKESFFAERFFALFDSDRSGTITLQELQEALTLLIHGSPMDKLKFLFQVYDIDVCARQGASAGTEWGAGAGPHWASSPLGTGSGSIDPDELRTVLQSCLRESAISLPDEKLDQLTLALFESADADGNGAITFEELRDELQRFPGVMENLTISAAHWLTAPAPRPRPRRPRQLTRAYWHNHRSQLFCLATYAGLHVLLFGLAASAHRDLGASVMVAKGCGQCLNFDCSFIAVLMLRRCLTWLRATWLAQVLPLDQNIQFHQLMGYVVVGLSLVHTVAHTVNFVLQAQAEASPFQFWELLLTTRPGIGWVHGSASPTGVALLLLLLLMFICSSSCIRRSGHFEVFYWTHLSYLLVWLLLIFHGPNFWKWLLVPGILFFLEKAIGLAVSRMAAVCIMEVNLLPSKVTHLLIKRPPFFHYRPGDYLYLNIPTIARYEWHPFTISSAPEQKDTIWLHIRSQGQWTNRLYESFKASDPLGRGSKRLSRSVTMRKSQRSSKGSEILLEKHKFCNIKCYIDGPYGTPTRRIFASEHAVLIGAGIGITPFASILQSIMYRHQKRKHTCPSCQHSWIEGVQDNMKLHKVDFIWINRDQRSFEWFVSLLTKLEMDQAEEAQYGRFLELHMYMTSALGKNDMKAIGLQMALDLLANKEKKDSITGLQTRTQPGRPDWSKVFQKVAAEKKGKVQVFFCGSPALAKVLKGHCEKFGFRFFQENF

On to `COc1ccc(CCNC(=O)[C@@H]2c3ccccc3C(=O)N(c3ccc(C)cn3)[C@H]2c2ccc(CO)cc2)cc1`, for which the composite z-score in assay [1] was -0.657; in [6] it was -0.776; in assay [7], -0.253; with Torsin-1A (Homo sapiens) [8], -2.23; in the assay with Torsin-1A (Homo sapiens) [9] it was -1.76; in [10] it was -0.497. The composite z-score in assay [12] was -0.06. In addition, the z-score in assay [2] is 0.569 (inactive); in [3], -0.456 (inactive); in [4] it was 0.648 (inactive); in assay [5], 0.459 (inactive); in [11] it was 0.119 (inactive); in assay [13], 2.45 (inactive). In addition, the z-score was 0.478 (inactive) in [14]; 0.414 (inactive) in [15]; 0.401 (inactive) in assay [16]; -0.0568 in assay [17]; 0.0857 (inactive) in [18]; -0.882 (inactive) in assay [19]. Moreover, the z-score in [20] was -2.5.

With `CCOC(=O)C[C@H]1[C@H](OC(=O)c2cc3ccccc3oc2=O)[C@@H](NC(=O)c2ccc3ccccc3n2)c2cc(OCCCO)ccc2N1C(=O)c1ccccc1`, the composite z-score in [1] amounted to 0.537; in [6] it was 0.28; in assay [7] it was 0.0345; with Torsin-1A (Homo sapiens) [8], 0.354; with Torsin-1A (Homo sapiens) [9], 1.37; in assay [10], 0.574. The molecule also had a composite z-score in [12] of 0.0793. For the same molecule, the z-score in assay [2] was -2.98 (inactive); in assay [3] it was 0.287 (inactive); in [4], 11.9 (active); in assay [5] it was 0.576 (inactive); in [11] it was 0.571 (inactive); in [13], 1.31 (inactive). The z-score in assay [14] was -0.639 (inactive); in [15] it was 0.628 (inactive); in assay [16], -1.83 (inactive); in assay [17], 0.63; in assay [18] it was -0.253 (inactive); in [19], -0.654 (inactive). Moreover, the z-score in [20] came to 0.86.

For `CCOC(=O)[C@H](Cc1ccccc1)NC(=O)CCC1CC(OC(=O)NCc2ccc3c(c2)OCO3)CC2(CCCC(COC(=O)NCc3ccccc3)O2)O1` (stereo not given in full), the composite z-score was 0.0594 in [1]; 1.13 in [6]; -0.168 in assay [7]; 0.0156 with Torsin-1A (Homo sapiens) [8]; 0.28 with Torsin-1A (Homo sapiens) [9]; 0.944 in assay [10]. Further, the composite z-score in assay [12] was -0.101. Moreover, the z-score is -0.256 (inactive) in assay [2]; -0.971 (inactive) in assay [3]; -0.155 (inactive) in assay [4]; 0.807 (inactive) in [5]; 0.0722 (inactive) in [11]; 0.0765 (inactive) in assay [13]. Also, the z-score in assay [14] was 0.979 (inactive); in assay [15], -1.37 (inactive); in [16], 0.565 (inactive); in assay [17] it was -0.0074; in assay [18] it was -0.988 (inactive); in assay [19] it was 0.852 (inactive). In assay [20], this molecule showed a z-score of 0.562.

As to `CO[C@@H]1COC(=O)CC=C[C@@H](C)[C@@H]2C=C[C@@H](O)[C@@H](COC(=O)CC=C[C@H]1C)O2`, the composite z-score in assay [1] was -0.141; in [6] it was -0.0469; in assay [7], -0.21; with Torsin-1A (Homo sapiens) [8], 0.666; with Torsin-1A (Homo sapiens) [9], 0.244; in assay [10], 2.18. The molecule also registered a composite z-score in assay [12] of -0.012. Moreover, the z-score in assay [2] is -0.972 (inactive); in [3], -0.492 (inactive); in assay [4], 0.343 (inactive); in [5], 0.427 (inactive); in assay [11], 0.301 (inactive); in assay [13] it was 0.118 (inactive). Further, the z-score was -1.35 (inactive) in [14]; -1.66 (inactive) in [15]; -1.73 (inactive) in [16]; 0.805 in assay [17]; -0.0926 (inactive) in [18]; 0.492 (inactive) in [19]. Further, the z-score in assay [20] amounted to 0.957.
